Test results published in PubChem BioAssay (Tox21).
Results filed as inconclusive are left out. Active and inactive are the calls of the source. Unless noted, calls follow the shape of the full dose curve.

Legend:
[1] = Nuclear factor erythroid 2-related factor 2/antioxidant responsive element (Nrf2/ARE) small molecule agonists: qHTS cell viability counter screen in human keratinocytes (AID 1919968; active = well fitted curve in the direction sought with a large enough effect in the repeat runs; an effect the other way counts as inactive or inconclusive; also: nearly all actives have a fitted effect of over 55% in size)
Procedure, shortened: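 Stably transfected HaCaT (KeratinoSens), 1,500/well. Test agents in DMSO were applied for 23 h, 37 C/5% CO2. CellTiter-Fluor was incubated 1 h before the fluorescence read.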

[2] = G protein-coupled receptor (GPCR) small molecule agonists, calcium flux assay: HEK293 wild type cell line counter screen (AID 1920065)
Procedure, shortened: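 Following 18 h incubation at 37 C/5% CO2, plates got calcium dye for 1 h; compounds, ATP or DMSO were then pinned in and fluorescence followed kinetically (480/540 nm).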

[3] = p53 small molecule agonists, cell-based qHTS assay with human liver microsomes (AID 1963577);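 also: p53 response element beta-lactamase reporter cells with liver microsomes plus NADPH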
Procedure, shortened: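 With metabolic activation: human liver microsomes (0.5 mg/mL final) plus NADPH (0.5 mg/mL final) added alongside compounds to p53RE-bla cells; 16 h 37 C exposure; beta-lactamase read by LiveBLAzer fluorescence.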

[4] = p53 small molecule agonists, cell-based qHTS assay with human liver microsomes: qHTS cell viability counter screen (AID 1963579); also: nearly all actives have a fitted effect of over 45% in size
Procedure, shortened: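 Metabolic activation used human liver microsomes and NADPH, both 0.5 mg/mL final, over 16 hours at 37 C on p53RE-bla cells (4,000/well). Cytotoxicity measured by CellTiter-Glo luminescence, 30 min at room temperature.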

[5] = p53 small molecule agonists, cell-based qHTS assay with rat liver microsomes: qHTS cell viability counter screen (AID 1963580); also: nearly all actives have a fitted effect of over 45% in size
Procedure, shortened: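 Counter screen for cytotoxicity under metabolic activation: rat liver microsomes and NADPH, 0.5 mg/mL final each, added with compounds to p53RE-bla HCT-116 cells; 16 h at 37 C, then ATP luminescence read.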

[6] = p53 small molecule agonists, cell-based qHTS assay: qHTS cell viability counter screen (AID 1963581); also: nearly all actives have a fitted effect of over 45% in size
Procedure, shortened: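 qHTS counter screen: 16 h compound exposure at 37 C of p53RE-bla HCT-116 cells (4,000 per well, seeded 5 h prior), cell viability by ATP luminescence.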

[7] = p53 small molecule agonists, cell-based qHTS assay (AID 1963582; active = well fitted activation curve with a large enough effect in the signal ratio in the repeat runs, not every such curve was filed as active; the % refers to the signal ratio)
Procedure, shortened: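 Measured: fluorescence from cleaved LiveBLAzer substrate. System: p53RE-bla cells, 16 h compound treatment at 37 C, 2 h substrate step at room temperature.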

[8] = target: 5-hydroxytryptamine receptor 2A (Homo sapiens) (UniProt P28223); test: 5-hydroxytryptamine receptor 2A (HTR2A) small molecule antagonists, cell-based qHTS assay (AID 1963586); also: nearly all actives have a fitted effect of over 45% in size
Procedure, shortened: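 CHO cells stably expressing human HTR2A were plated for 18 h at 37 C, then loaded with calcium dye for 1 h. Compounds were preincubated 5 min at room temperature before DOI (4 nM solution) was added. Kinetic fluorescence was read for 3 min.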

[9] = target: 5-hydroxytryptamine receptor 2A (Homo sapiens) (UniProt P28223); test: 5-hydroxytryptamine receptor 2A (HTR2A) small molecule agonists, cell-based qHTS assay (AID 1963587); also: nearly all actives have a fitted effect of over 30% in size
Procedure, shortened: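 HTR2A-CHO cells, plated 18 h at 37 C/5% CO2, dye-loaded 1 h at 37 C; compounds in DMSO added by pin tool (agonist mode). Intracellular calcium flux read as kinetic fluorescence on FDSS over 2 min at 1 s intervals.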

[10] = target: Muscarinic acetylcholine receptor M1 (Homo sapiens) (UniProt P11229); test: Cholinergic receptor muscarinic 1 (CHRM1) small molecule antagonists, cell-based qHTS assay (AID 1963588); also: nearly all actives have a fitted effect of over 40% in size
Procedure, shortened: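 Compounds were tested at 15 concentrations in three independent runs. Dye-loaded CHRM1-CHO cells were exposed 5 min at room temperature before stimulation by acetylcholine added at 50nM. Intracellular calcium was read kinetically on FDSS for 3 min.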

[11] = target: Muscarinic acetylcholine receptor M1 (Homo sapiens) (UniProt P11229); test: Cholinergic receptor muscarinic 1 (CHRM1) small molecule agonists, cell-based qHTS assay (AID 1963589); also: nearly all actives have a fitted effect of over 35% in size
Procedure, shortened: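 Kinetic fluorescence (1 s intervals) of calcium-sensitive dye in human M1 CHO cells after compound addition; cells pre-incubated 18 h at 37 C/5% CO2 and dye-loaded 1 h.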

[12] = cAMP Responsive Elements (CRE) small molecule agonists, cell-based qHTS assay (AID 1963590)
Procedure, shortened: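 Test agents in DMSO were incubated 3 h at 37 C/5% CO2 with CRE-bla HEK 293T cells seeded 18 h earlier; LiveBLAzer B/G FRET substrate was added and read after 2 h at room temperature.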

[13] = cAMP Responsive Elements (CRE) small molecule antagonists, cell-based qHTS assay (AID 1963591; active = well fitted inhibition curve with a large enough effect in the signal ratio in the repeat runs, not every such curve was filed as active; the % refers to the signal ratio)
Procedure, shortened: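 Reporter line CRE-bla HEK 293T in dialyzed-FBS DMEM; cells preincubated 18 h, treated 3 h with compound plus NKH477 (0.25 uM final); LiveBLAzer FRET, 2 h RT.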

[14] = target: Beta-2 adrenergic receptor (Homo sapiens) (UniProt P07550); test: Adrenergic beta2 receptor (ADRB2) small molecule antagonists, cell-based qHTS assay (AID 1963592); also: series mostly up to about 92 µM; nearly all actives have a fitted effect of over 50% in size
Procedure, shortened: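 Assay format: CHO-ADRB2 cells, 18-20hr seeding at 37C/5% CO2, then compound plus 1nM isoproterenol agonist mix for 0.5hr RT. Homogeneous time-resolved fluorescence cAMP detection after 1hr, expressed as 665/615 nm ratio.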

[15] = target: Beta-2 adrenergic receptor (Homo sapiens) (UniProt P07550); test: Adrenergic beta2 receptor (ADRB2) small molecule agonists, cell-based qHTS assay (AID 1963593);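 also: CHO cells stably overexpressing human ADRB2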
Procedure, shortened: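 CHO cells stably over-expressing ADRB2 were plated overnight at 37C, then dosed with compounds plus a stimulation mix containing 100uM IBMX and 25uM Ro-20-1724 for 0.5hr at room temperature. cAMP was measured by HTRF competition, 1hr.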

[16] = target: D(2) dopamine receptor (Homo sapiens) (UniProt P14416); test: Dopamine D2 receptor (DRD2) small molecule agonists, cell-based qHTS assay (AID 1963594); also: nearly all actives have a fitted effect of over 35% in size
Procedure, shortened: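 HEK293 cells stably expressing DRD2 were cultured 24 h at 37 C, then given Ro20-1724 (0.1 mM final) and compounds for 10 min at room temperature. NKH477 (200nM) was then added for 30 min. cAMP was read by HTRF.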

[17] = target: D(2) dopamine receptor (Homo sapiens) (UniProt P14416); test: Dopamine D2 receptor (DRD2) small molecule antagonists, cell-based qHTS assay (AID 1963595; active = well fitted inhibition curve with a large enough effect in the signal ratio in the repeat runs, with a control signal flat; the % refers to the signal ratio)
Procedure, shortened: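 Antagonist mode in DRD2-HEK293 cells: after compound addition with 0.1 mM Ro20-1724, cells received quinpirole (12 nM) and NKH477 (200 nM) for 30 min at room temperature; HTRF cAMP read after 1 h detection.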

[18] = p53 small molecule agonists, cell-based qHTS assay with rat liver microsomes (AID 1963578)
Procedure, shortened: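 Metabolic activation by rat liver microsomes and NADPH, each 0.5 mg/mL final, added right after compounds to p53RE-bla reporter cells (4,000/well, plated 5 h earlier). 16 h at 37 C, then LiveBLAzer substrate for 2 h at room temperature in the dark; fluorescence read-out.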

[19] = target: KiSS-1 receptor (Homo sapiens) (UniProt Q969F8); test: Human kisspeptin (KISS1R) small molecule agonists, calcium flux assay in KISS1R-HEK293 cells (AID 1920064; active = well fitted curve in the direction sought with a large enough effect in the repeat runs; an effect the other way counts as inactive or inconclusive)
Procedure, shortened: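 After overnight (18 h) culture at 37 C/5% CO2, human KISS1R-HEK293 cells received calcium dye for 1 h, then test compound; emission at 540 nm (excitation 480 nm) was tracked for 3 min.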
% is scaled to controls: 0 for no effect and ±100 for the full control effect.

Chain of Muscarinic acetylcholine receptor M1 (Homo sapiens) (P11229 whole entry, looked up): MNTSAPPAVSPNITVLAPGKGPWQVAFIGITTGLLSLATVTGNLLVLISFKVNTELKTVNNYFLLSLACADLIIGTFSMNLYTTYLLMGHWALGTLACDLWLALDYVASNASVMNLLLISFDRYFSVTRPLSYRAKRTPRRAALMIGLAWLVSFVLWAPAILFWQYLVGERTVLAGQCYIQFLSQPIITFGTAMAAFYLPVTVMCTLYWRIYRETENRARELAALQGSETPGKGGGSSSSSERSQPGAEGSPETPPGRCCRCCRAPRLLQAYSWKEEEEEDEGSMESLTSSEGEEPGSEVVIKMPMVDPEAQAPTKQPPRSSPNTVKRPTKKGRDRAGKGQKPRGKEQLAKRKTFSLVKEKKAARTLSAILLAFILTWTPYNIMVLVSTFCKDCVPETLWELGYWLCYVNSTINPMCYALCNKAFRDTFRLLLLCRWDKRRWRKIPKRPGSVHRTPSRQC
Chain of Beta-2 adrenergic receptor (Homo sapiens) (P07550 whole entry, looked up): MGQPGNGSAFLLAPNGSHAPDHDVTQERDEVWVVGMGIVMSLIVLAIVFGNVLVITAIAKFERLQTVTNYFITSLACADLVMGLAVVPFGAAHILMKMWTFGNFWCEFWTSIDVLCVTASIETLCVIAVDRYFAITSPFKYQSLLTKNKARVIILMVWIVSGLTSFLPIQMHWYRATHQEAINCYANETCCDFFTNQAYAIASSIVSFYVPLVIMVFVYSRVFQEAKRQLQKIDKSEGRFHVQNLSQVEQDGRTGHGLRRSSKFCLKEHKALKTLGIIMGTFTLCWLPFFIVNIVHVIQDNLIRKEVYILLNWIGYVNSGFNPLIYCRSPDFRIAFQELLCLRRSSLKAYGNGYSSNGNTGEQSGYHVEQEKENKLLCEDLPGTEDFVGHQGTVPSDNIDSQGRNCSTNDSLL
Chain of D(2) dopamine receptor (Homo sapiens) (P14416 whole entry, looked up): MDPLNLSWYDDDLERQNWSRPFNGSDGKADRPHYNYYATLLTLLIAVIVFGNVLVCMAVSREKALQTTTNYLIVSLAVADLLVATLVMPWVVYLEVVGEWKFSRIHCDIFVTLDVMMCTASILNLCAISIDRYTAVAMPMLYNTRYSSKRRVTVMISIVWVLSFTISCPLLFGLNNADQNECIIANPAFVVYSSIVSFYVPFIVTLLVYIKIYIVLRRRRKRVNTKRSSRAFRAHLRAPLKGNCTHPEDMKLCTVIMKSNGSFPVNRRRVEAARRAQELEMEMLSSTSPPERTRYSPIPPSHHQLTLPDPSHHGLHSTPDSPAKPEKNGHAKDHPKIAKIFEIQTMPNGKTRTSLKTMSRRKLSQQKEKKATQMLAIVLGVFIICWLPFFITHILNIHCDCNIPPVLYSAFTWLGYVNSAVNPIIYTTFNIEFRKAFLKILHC
Chain of KiSS-1 receptor (Homo sapiens) (Q969F8 whole entry, looked up): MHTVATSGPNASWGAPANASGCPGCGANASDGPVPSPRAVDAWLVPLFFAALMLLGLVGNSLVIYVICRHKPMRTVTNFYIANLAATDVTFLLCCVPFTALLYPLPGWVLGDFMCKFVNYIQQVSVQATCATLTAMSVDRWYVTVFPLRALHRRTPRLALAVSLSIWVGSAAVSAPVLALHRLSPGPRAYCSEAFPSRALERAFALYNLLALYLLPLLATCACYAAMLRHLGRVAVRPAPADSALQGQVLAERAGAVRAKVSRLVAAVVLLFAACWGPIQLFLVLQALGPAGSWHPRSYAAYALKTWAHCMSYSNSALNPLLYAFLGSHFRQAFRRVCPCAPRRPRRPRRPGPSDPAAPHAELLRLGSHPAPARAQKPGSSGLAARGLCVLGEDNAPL
Chain of 5-hydroxytryptamine receptor 2A (Homo sapiens) (P28223 whole entry, looked up): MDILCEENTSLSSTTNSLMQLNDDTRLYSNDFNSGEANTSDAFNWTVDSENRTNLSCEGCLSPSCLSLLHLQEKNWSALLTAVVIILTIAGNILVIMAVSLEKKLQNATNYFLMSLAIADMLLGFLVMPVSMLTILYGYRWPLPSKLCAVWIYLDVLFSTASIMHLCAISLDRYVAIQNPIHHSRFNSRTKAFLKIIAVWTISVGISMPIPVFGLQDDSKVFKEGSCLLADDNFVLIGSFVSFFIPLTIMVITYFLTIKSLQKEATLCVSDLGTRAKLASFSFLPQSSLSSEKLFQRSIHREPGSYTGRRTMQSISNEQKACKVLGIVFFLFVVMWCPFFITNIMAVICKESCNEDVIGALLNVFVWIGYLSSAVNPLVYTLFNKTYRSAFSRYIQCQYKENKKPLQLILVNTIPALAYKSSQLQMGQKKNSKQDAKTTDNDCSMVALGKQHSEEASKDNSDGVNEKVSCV

O=C(O)CC(O)C(=O)O (configuration not stated)
inactive: Potency [1] | Potency [2] | Potency [3] | Potency [4] | Potency [5] | Potency [6] | Potency [7] | Potency [8] | Potency [9] | Potency [10] | Potency [11] | Potency [12] | Potency [13] | Potency [14] | Potency [15] | Potency [16] | Potency [17]

Clc1ccccn1
inactive: Potency [1] | Potency [2] | Potency [18] | Potency [4] | Potency [6] | Potency [7] | Potency [8] | Potency [10] | Potency [11] | Potency [12] | Potency [13] | Potency [14] | Potency [15] | Potency [16] | Potency [17]

O=C(O)c1cn(-c2ccc(F)cc2)c2cc(N3CCNCC3)c(F)cc2c1=O
inactive: Potency [1] | Potency [19] | Potency [2] | Potency [3] | Potency [18] | Potency [4] | Potency [5] | Potency [6] | Potency [7] | activity change, negative = inhibition [14] 3.86% [at 19 µM] | activation [15] -25.8% [at 19 µM] | Potency [17]

O=S(=O)(O)c1ccc(O)cc1
inactive: Potency [1] | Potency [19] | Potency [2] | Potency [3] | Potency [4] | Potency [5] | Potency [6] | Potency [7] | Potency [8] | Potency [9] | Potency [10] | Potency [11] | Potency [12] | Potency [13] | Potency [14] | Potency [16] | Potency [17]

CCCNC(=O)NS(=O)(=O)c1ccc(Cl)cc1
inactive: Potency [1] | Potency [19] | Potency [2] | Potency [3] | Potency [4] | Potency [5] | Potency [6] | Potency [7] | Potency [13] | Potency [14] | Potency [15] | Potency [16] | Potency [17]

CCCCCCOC(C)=O
inactive: Potency [1] | Potency [19] | Potency [3] | Potency [18] | Potency [4] | Potency [5] | Potency [7] | Potency [8] | Potency [9] | Potency [10] | Potency [11] | Potency [12] | Potency [14] | Potency [16] | Potency [17]

CCCN(CCC)S(=O)(=O)c1ccc(C(=O)O)cc1
inactive: Potency [1] | Potency [19] | Potency [2] | Potency [3] | Potency [18] | Potency [4] | Potency [5] | Potency [6] | Potency [7] | Potency [12] | Potency [13] | Potency [14] | Potency [15] | Potency [16] | Potency [17]

CCCCOCCO
inactive: Potency [1] | Potency [19] | Potency [2] | Potency [3] | Potency [18] | Potency [4] | Potency [5] | Potency [7] | Potency [8] | Potency [9] | Potency [12] | Potency [13] | Potency [14] | Potency [16] | Potency [17]

OCCCc1ccccc1
inactive: Potency [1] | Potency [19] | Potency [2] | Potency [3] | Potency [18] | Potency [4] | Potency [5] | Potency [7] | Potency [8] | Potency [9] | Potency [10] | Potency [11] | Potency [12] | Potency [13] | Potency [14] | Potency [15] | Potency [16] | Potency [17]
